Compounds without any hit were thinned out: in the full panel of roughly 83,000, 20% have a hit.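 The endpoint reported here, percent growth, reads 100 for growth as untreated, 0 for no net growth and -100 for all cells dead.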 Values without a mark were called inactive. Active and inactive are the calls of the source. Rule for the calls: active = growth percent below 10; inactive = the rest.
Assays:
Experiment in all cases: NCI-60 one-dose screen, 48 h (100 = growth as untreated, 0 = no growth, -100 = all killed)
Details in all cases: 10 µM unless noted
DU-145 prostate = test system: DU-145 prostate
K-562 leukemia = test system: K-562 leukemia
MALME-3M melanoma = test system: MALME-3M melanoma
MDA-MB-231 breast = test system: MDA-MB-231 breast
SF-268 CNS = test system: SF-268 CNS
SF-295 CNS = test system: SF-295 CNS
SF-539 CNS = test system: SF-539 CNS
M14 melanoma = test system: M14 melanoma
HCT-15 colon = test system: HCT-15 colon
HT29 colon = test system: HT29 colon
SNB-75 CNS = test system: SNB-75 CNS
SNB-19 CNS = test system: SNB-19 CNS
PC-3 prostate = test system: PC-3 prostate
SK-MEL-5 melanoma = test system: SK-MEL-5 melanoma
UACC-62 melanoma = test system: UACC-62 melanoma
LOX IMVI melanoma = test system: LOX IMVI melanoma
SK-MEL-28 melanoma = test system: SK-MEL-28 melanoma
RXF 393 renal = test system: RXF 393 renal
U251 CNS = test system: U251 CNS

Row | SMILES | growth (DU-145 prostate) | growth (K-562 leukemia) | growth (MALME-3M melanoma) | growth (MDA-MB-231 breast) | growth (SF-268 CNS) | growth (SF-295 CNS) | growth (SF-539 CNS) | growth (M14 melanoma) | growth (HCT-15 colon) | growth (HT29 colon) | growth (SNB-75 CNS) | growth (SNB-19 CNS) | growth (PC-3 prostate) | growth (SK-MEL-5 melanoma) | growth (UACC-62 melanoma) | growth (LOX IMVI melanoma) | growth (SK-MEL-28 melanoma) | growth (RXF 393 renal) | growth (U251 CNS) [%]
1 | CSC1=C(N)C(=O)c2[nH]cc(CO)c2C1=N | -94.8% (active) | -24.1% (active) | -96.1% (active) | 2.56% (active) | -69.4% (active) | -97.1% (active) | -96.2% (active) | -83.5% (active) | -89.2% (active) | -9.17% (active) | -80.2% (active) | -92.2% (active) | -39.9% (active) | -98.8% (active) | -83.2% (active) | -84.9% (active) | -78% (active) | – | –
2 | CCc1nc2cc(/C=C/C(=O)NO)ccc2c(=O)n1CCc1ccc(OC)cc1 | 7.21% (active) | 8.06% (active) | – | 16.8% | 26.4% | 21.3% | 26.5% | 16.3% | 25.2% | 6.61% (active) | 24.1% | 35.9% | 22.9% | 0.923% (active) | -5.16% (active) | -21.8% (active) | – | -25% (active) | 16.5
3 | COc1cc(-c2nc(C(=O)NCC(=O)O)nn2-c2ccc(Cl)cc2)cc(OC)c1OC | 111% | 89.4% | 111% | 106% | 108% | 95.2% | 102% | 98.5% | 102% | 106% | – | 109% | 94.3% | 98.3% | 104% | 84.9% | 104% | – | 96.6
4 | CCN1/C(=C/C=C/c2n(-c3ccccc3)c3ccc(-c4nc5ccccc5s4)cc3[n+]2CC)N(c2ccccc2)c2ccc(-c3nc4ccccc4s3)cc21 | -47.9% (active) | 10.2% | -44.5% (active) | 16.9% | 9.74% (active) | -30.4% (active) | -13.7% (active) | -11.2% (active) | 14.9% | 10.8% | 18.6% | 24.7% | 16.2% | -59.2% (active) | 30.5% | 1.77% (active) | – | – | –

Reference: PubChem BioAssay (NCI)
